Bioassay records deposited in PubChem by National Center for Advancing Translational Sciences (NCATS).
HT1080 IDH1KD tx: qHTS for induction of synthetic lethality in tumor cells producing 2HG: qHTS for the HT-1080-IDH1KD cell line | HT-1080 IDH1 knockdown viability, ATP luminescence, 48 h | 360,000 compounds, 2% hits | Potency, µM (highest dose often 46.1 µM), inactives show top-dose activity, negative = toxicity, most hits filed as cytotoxic | AID 686971, 2013;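 further: 0% = DMSO wells and -100% = cell-free medium wells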
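CellTiter-Glo luminescence after 48 h compound exposure at 37 degrees C of IDH1-knockdown HT-1080 cells in 5% FBS RPMI. %Activity scaled between DMSO wells and cell-free media wells, with curves fitted and assigned curve classes.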
MCF10A rerep: A quantitative high throughput screen for small molecules that induce DNA re-replication in MCF 10a normal breast cells; MCF 10A DNA re-replication, Hoechst nuclear intensity, 48 h; Potency, µM (series often up to 46.1 µM), inactives show top-dose activity, positive = re-replication, hits mostly activators; 350,000 compounds, 2.9% hits; AID 624296, 2012; further: % of control where 0% means no effect; nearly all actives have a fitted effect of over 50% in size
HT1080NT lethal: qHTS for induction of synthetic lethality in tumor cells producing 2HG: qHTS for the HT-1080-NT fibrosarcoma cell line; HT-1080-NT fibrosarcoma viability, CellTiter-Glo ATP luminescence, 48 h; Potency, µM (titrated, usually from 46.1 µM), for inactives: top-dose activity, negative = less viability, hits mostly cytotoxic; 360,000 compounds, 1.6% hits; AID 686970, 2013;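 further: NT is the 2HG producing partner of a matched IDH1 knockdown line; 0% = DMSO-treated cells and -100% = media-only wells without cells; nearly all actives have a fitted effect of over 55% in size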
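Toxicity toward the 2HG-producing NT line was scored as %Activity, normalised to DMSO and no-cell wells, from CellTiter-Glo luminescence after 48 hours' treatment.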
KB-3-1 tox: qHTS assay for MDR1-selective chemotherapeutics: Primary screen using the parental adenocarcinoma cell KB-3-1 | 400,000 compounds, 1.4% hits | Potency, µM (titrated, usually from 46.1 µM), actives largely listed as cytotoxic | KB-3-1 viability, CellTiter-Glo ATP luminescence, 72 h; further: on the % scale 0 is the no-effect control and ±100 the full control effect; nearly all actives have a fitted effect of over 60% in size
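Multi-concentration cytotoxicity screen in KB-3-1 cells grown in DMEM lacking phenol red with 10% FBS. After 72 h at 37 °C with compound, ATP-dependent luminescence was recorded.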
KB-V1 cytotox: qHTS assay for MDR1-selective chemotherapeutics: Primary screen using the drug-selected MDR subline cells KB-V1; KB-V1 MDR cells viability, CellTiter-Glo, 72 h; Potency, µM (highest dose often 46.1 µM), most hits filed as cytotoxic; 400,000 compounds, 3.4% hits; further: on the % scale 0 is the no-effect control and ±100 the full control effect; nearly all actives have a fitted effect of over 60% in size
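Luminescent ATP read-out (CellTiter-Glo, 10 min) measures survival of drug-selected KB-V1 MDR cells after 72 h, 37 degrees C compound exposure. Medium: phenol-red-free DMEM, 10% FBS. Values from fitted concentration-response curves.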
SW480 rerep: A quantitative high throughput screen for small molecules that induce DNA re-replication in SW480 colon adenocarcinoma cells; SW480 DNA re-replication, Hoechst DNA content imaging, 48 h; Potency, µM (highest dose often 46.1 µM), for the others: top-dose re-replication activation, hits mostly activators; 340,000 compounds, 1.8% hits; AID 624297, 2012; further: % of control where 0% means no effect; nearly all actives have a fitted effect of over 55% in size
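Treated cells incubate 48 hr (37 C, 5% CO2), are stained 40 min with Hoechst, and nuclear fluorescence is enumerated; a rise in nuclei with high DNA signal marks re-replication.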
Numbers without * were called inactive; i = inactive; u = inconclusive; x = no result given; [ ] = another dose, or the depositor's remark. This is a sample that favours compounds with a hit; in the whole collection about 8% have one here. The call rests on the fitted dose curve; in most records, active means well fitted curve in the direction sought with a large enough effect; inconclusive means small, poorly fitted or top-dose-only effect, or another doubt; inactive means no such curve, though single readings can be large; an effect the other way counts as inactive or inconclusive. Potency means the concentration at half of the fitted maximal effect.

SMILES | HT1080 IDH1KD tx | MCF10A rerep | HT1080NT lethal | KB-3-1 tox | KB-V1 cytotox | SW480 rerep
N#Cc1ccccc1S(=O)(=O)N1CCN(C(=O)Cc2coc3cc(O)ccc23)CC1 | -9% | 18% | 0% | i | i | 2%
CCCOc1ccc(F)cc1-c1cc(C(=O)Nc2ccc(C(C)C)cc2)[nH]n1 | 23µM* | x | u | u | i | x
O=C(N1CCN(c2ccccn2)CC1)N1c2ccccc2Sc2ccccc21 | 0.89µM* | u | 0.89µM* | 0.58µM* | 1.8µM* | 0.65µM*
Cc1cccc(NC(=O)c2nc[nH]c2C(=O)Nc2cccc(C)c2)c1 | u | u | -26% | i | i | 16%
O=S(=O)(c1ccc(NCCOc2ccccc2)nc1)N1CCCC1 | 8% | -6% | 12% | i | 21µM* | -6%
O=C(/C=C/c1cccs1)Nc1nc(-c2ccccc2)cs1 | u | 95% | u | u | 15µM* | 14%
COc1cc(OC)c(OC)cc1/C=N/Nc1nc2ccccc2[nH]1 | 3% | u | 3% | i | i | -7%
Cc1cccc(-c2noc(CCC(=O)Nc3ccccc3)n2)c1 | -10% | -6% | -23% | i | i | -10%
Cn1cc(CN2CCN(c3ccc(Cl)cn3)CC2)c(-c2ccccc2F)n1 | 4% | 9% | 4% | i | i | -4%
COc1ccc(C)cc1Nc1n[n+](-c2ccccc2)c(-c2ccc(NC(C)=O)cc2)s1 | -5% | -21% | 2% | i | i | -9%
CCCN(CCC)CCCNC(=O)c1cc2c(-c3ccc(OC)c(OC)c3)nn(C)c2s1 | 21µM* | 18µM* | u | i | u | u
O=[N+]([O-])c1ccc(O)c(Nc2ncnc3ccc(Br)cc23)c1 | u | 13µM* | u | u | i | u
CCC(=O)N1CCc2cc(CNC(=O)Nc3ccc(OC)cc3OC)ccc21 | x | x | x | i | i | x
CSc1ccccc1C(=O)OCC(=O)Nc1ccc(N2CCOCC2)cc1 | 13% | 2% | 17% | i | 21µM* | 0%
COc1ccc(-c2c(C(=O)c3ccccc3)[nH]c(N)c2C(=O)c2ccc(Br)cc2)cc1OC | -14% | x | -24% | u | u | x
Cc1cc(NC(=O)CSc2c(C)[nH]c3ccccc23)no1 | -6% | 15% | -4% | i | i | -3%
O=C(Cn1cnc2c(oc3nc4c(cc32)CCCC4)c1=O)Nc1cccc(Cl)c1 | 0% | 18µM* | -25% | i | i | u
Cn1nc(C(=O)Nc2cc(Cl)ccc2N2CCCC2)c2ccccc2c1=O | 0% | u | -4% | i | i | 5%
Cc1onc(-c2ccccc2)c1C(=O)Nc1nc(-c2ccc(F)c(F)c2)cs1 | u | u | -26% | i | i | u
CN(C)S(=O)(=O)c1ccc(N2CCN(S(=O)(=O)c3ccc(F)cc3)CC2)c(Cl)c1 | 7.1µM* | 2% | 10µM* | u | 5.8µM* | -3%
Cc1ccc(-c2cc(C(=O)N/N=C/c3cccnc3)n[nH]2)o1 | 26% | -6% | 14% | i | i | -187%
Cc1ccc(C)c(-n2[nH]c3c4c(ccc3c2=O)C(=O)c2ccccc2C4=O)c1 | -2% | 18µM* | -1% | u | u | -1%
CC(C)OC(=O)c1c(-c2ccc(C(C)C)cc2)csc1NC(=O)C1CCCO1 (configuration not stated) | 0% | 18µM* | -1% | u | u | 13%
COc1cc(-c2noc(-c3ccc(NCc4cccnc4)c([N+](=O)[O-])c3)n2)cc(OC)c1OC | x | x | x | i | 26µM* | x
CC(=O)Nc1ccc(C(=O)N/N=C/c2cc(Br)cc(Br)c2O)cc1 | u | u | u | i | i | -146%
SMILES | HT1080 IDH1KD tx | MCF10A rerep | HT1080NT lethal | KB-3-1 tox | KB-V1 cytotox | SW480 rerep
COc1ccc([N+](=O)[O-])cc1NC(=O)C(C)OC(=O)Cc1ccc(OC)c(OC)c1 (configuration not stated) | -11% | 3% | 0% | i | 15µM* | 2%
Cc1csc(=Nc2ccccc2)n1Cc1ccco1 | 6% | 3% | 7% | i | i | u
CCOC(=O)C1(Cc2cccc(OC)c2)CCN(Cc2cccc(OC)c2OC)CC1 | u | u | u | i | u | u
COc1ccc(-c2cc(C3CC3)nc3sc(C#N)c(N)c23)cc1 | -19% | 3.7µM* | -16% | i | i | 13µM*
COc1ccc(CN2C(=O)c3ccccc3C(/C=N\OCc3ccc(C)cc3)C2=O)cc1 (configuration not stated) | -22% | -6% | -21% | 21µM* | u | 0%
COc1ccc(OC)c(C2=NOC(C(=O)N3CCCc4ccccc43)C2)c1 (configuration not stated) | -1% | u | 0% | i | 16µM* | -2%
COc1ccccc1CNC(=O)c1ccc(-c2ccccc2C(F)(F)F)o1 | -17% | 15µM* | -21% | i | i | 1%
